Reference: PubChem BioAssay AID1159580 (chemical genetic matrix, 2015)
Values joined by “and” are separate entries in the source; they are usually repeats but may differ in a detail not shown here. Equal entries are not always repeated. Out of some 5,500 compounds screened, about 2,000 (36%) were called active. About 18% were inconclusive and are not listed. Rule as the data show it: active = normalized growth mostly below about 0.91 (no sharp cut-off); inconclusive = no clear call, values can overlap the other calls; inactive = mostly above about 0.92. This is one part of the list.

Test: chemical genetic growth profiling, strain panel (AID 1159580);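 also: tested at 20 µM; growth read once vehicle control cultures reached saturation at 30 °C; 1 = growth at the plate median or of vehicle wells; lower values mean less growth of the strain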
Settings: S. cerevisiae deletion strains, growth OD

Measured: normalized growth

CC[C@H]1OC(=O)[C@H](C)[C@@H](O[C@H]2C[C@@](C)(OC)[C@@H](O)[C@H](C)O2)[C@H](C)[C@@H](O[C@@H]2O[C@H](C)C[C@H](N(C)C)[C@H]2O)[C@](C)(O)C[C@@H](C)[C@@H]2N[C@@H](COCCOC)O[C@H]([C@H]2C)[C@]1(C)O
inactive: locus YAL021C, strain ccr4, stronger effect = lower value 0.991 | locus YAL026C, strain drs2, stronger effect = lower value 0.993 | locus YAL030W, strain snc1, stronger effect = lower value 0.999 | locus YBL061C, strain skt5, stronger effect = lower value 0.982 | locus YBR009C, strain hhf1, stronger effect = lower value 0.995 | locus YBR021W, strain FUR4, stronger effect = lower value 1.01 | locus YBR023C, strain chs3, stronger effect = lower value 0.993 | locus YBR171W, strain sec66, stronger effect = lower value 0.977 | locus YBR229C, strain ROT2, stronger effect = lower value 1.01 | locus YBR231C, strain swc5, stronger effect = lower value 0.992 | locus YBR279W, strain paf1, stronger effect = lower value 0.998 | locus YCL011C, strain gbp2, stronger effect = lower value 0.99 | locus YCL016C, strain dcc1, stronger effect = lower value 0.985 | locus YCL029C, strain bik1, stronger effect = lower value 1.01 | locus YCL061C, strain MRC1, stronger effect = lower value 0.982 | locus YCL069W, strain vba3, stronger effect = lower value 0.988 | locus YCR088W, strain abp1, stronger effect = lower value 0.999 | locus YDL005C, strain med2, stronger effect = lower value 0.978 | locus YDL035C, strain GPR1, stronger effect = lower value 1.01 | locus YDL040C, strain nat1, stronger effect = lower value 0.996 | locus YDL074C, strain BRE1, stronger effect = lower value 1.01 | locus YDL101C, strain DUN1, stronger effect = lower value 1.05 | locus YDL185W, strain tfp1, stronger effect = lower value 1 | locus YDL192W, strain arf1, stronger effect = lower value 1.01 | locus YDR001C, strain nth1, stronger effect = lower value 0.995 | locus YDR069C, strain doa4, stronger effect = lower value 0.995 | locus YDR101C, strain arx1, stronger effect = lower value 0.984 | locus YDR137W, strain rgp1, stronger effect = lower value 1 | locus YDR159W, strain sac3, stronger effect = lower value 0.985 | locus YDR162C, strain NBP2, stronger effect = lower value 1 | locus YDR195W, strain ref2 0.966 | locus YDR297W, strain sur2, stronger effect = lower value 1 | locus YDR318W, strain mcm21, stronger effect = lower value 1.01 | locus YDR334W, strain swr1, stronger effect = lower value 0.986 | locus YDR335W, strain msn5, stronger effect = lower value 0.998 | locus YDR388W, stronger effect = lower value 1.01 | locus YDR392W, strain spt3, stronger effect = lower value 0.989 | locus YDR502C, strain sam2, stronger effect = lower value 0.997 | locus YEL003W, strain gim4, stronger effect = lower value 1 | locus YEL037C, strain rad23, stronger effect = lower value 0.997 | locus YEL061C, strain CIN8 (second series), stronger effect = lower value 0.998 | locus YEL061C, strain CIN8, stronger effect = lower value 1.01 | locus YER015W, strain faa2, stronger effect = lower value 1 | locus YER016W, strain bim1, stronger effect = lower value 0.987 | locus YER110C, stronger effect = lower value 1.01 | locus YER111C, strain swi4, stronger effect = lower value 0.991 | locus YER155C, strain BEM2 (second series), stronger effect = lower value 0.999 | locus YER155C, strain BEM2, stronger effect = lower value 1.01 | locus YER167W, strain BCK2, stronger effect = lower value 1 | locus YFR010W, strain ubp6, stronger effect = lower value 0.988 | locus YGL078C, strain dbp3, stronger effect = lower value 1.01 | locus YGL167C, strain pmr1, stronger effect = lower value 0.991 | locus YGL173C, strain kem1, stronger effect = lower value 0.984 | locus YGL227W, strain vid30, stronger effect = lower value 0.99 | locus YGL240W, strain doc1, stronger effect = lower value 0.989 | locus YGL248W, strain PDE1, stronger effect = lower value 1.02 | locus YGL253W, strain hxk2, stronger effect = lower value 0.998 | locus YGR135W, strain pre9, stronger effect = lower value 1.04 | locus YGR252W, strain gcn5, stronger effect = lower value 0.991 | locus YHR013C, strain ard1, stronger effect = lower value 0.952 | locus YHR027C, strain rpn1, stronger effect = lower value 0.983 | locus YHR030C, strain SLT2, stronger effect = lower value 1 and 1.04 | locus YHR079C, strain IRE1 (second series), stronger effect = lower value 1.01 | locus YHR079C, strain IRE1, stronger effect = lower value 1.03 | locus YHR094C, strain hxt1, stronger effect = lower value 1.01 | locus YHR129C, strain ARP1, stronger effect = lower value 1.01 | locus YHR142W, strain chs7, stronger effect = lower value 0.997 | locus YHR200W, strain rpn10, stronger effect = lower value 1.01 | locus YIL066C, strain RNR3, stronger effect = lower value 1.01 | locus YIL073C, strain SPO22, stronger effect = lower value 1.06 | locus YIL125W, strain kgd1, stronger effect = lower value 1 | locus YIR030C, strain dcg1, stronger effect = lower value 1.02 | locus YJL092W, strain hpr5, stronger effect = lower value 0.991 | locus YJL095W, strain BCK1 (second series), stronger effect = lower value 0.982 | locus YJL095W, strain BCK1, stronger effect = lower value 1.06 and 1 | locus YJL115W, strain asf1, stronger effect = lower value 0.995 | locus YJL129C, strain trk1, stronger effect = lower value 1.01 | locus YJL134W, strain LCB3, stronger effect = lower value 1.01 | locus YJL154C, strain vps35, stronger effect = lower value 0.993 | locus YJL164C, strain tpk1, stronger effect = lower value 1 | locus YJL166W, strain qcr8, stronger effect = lower value 0.993 | locus YJL168C, strain set2, stronger effect = lower value 1 | locus YJL187C, strain SWE1 (second series), stronger effect = lower value 1.05 | locus YJL187C, strain SWE1, stronger effect = lower value 0.991 | locus YJR043C, strain POL32, stronger effect = lower value 0.989 | locus YJR066W, strain TOR1, stronger effect = lower value 0.982
